Laboratory results taken from PubChem BioAssay (NCI).
This is part of a sample that, as a whole, favours compounds with a hit. Of some 83,000 tested, about 20% had one in any assay.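 Cell lines were cultured in 96-well plates, exposed to a single compound concentration, and assessed for percent growth 48 hours later.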 Unmarked numbers belong to inactive results. Calls of active or inactive are those of the source. Rule for the calls: active = growth percent below 10; inactive = the rest.

These molecules were tested on HL-60(TB) leukemia (assay: NCI-60 one-dose screen, 48 h (100 = growth as untreated, 0 = no growth, -100 = all killed)). Conditions: 10 µM unless noted.

Question: `CC1CC2Oc3ccc(Cl)cc3C(=O)N2O1` (stereo not given) was tested. Which growth did it give?
Answer: 110%

Question: For `O=c1oc2ccc(Cl)cc2c(=O)n1-c1ccc(F)cc1F`, which growth is on record?
Answer: -28.8% (active)

Question: With `COc1ccc2nc3nc4ccc[nH]c4cc3c2c1` as the molecule, how does the growth read?
Answer: 85.6%

Question: `Cc1cc(N)ccc1-c1ccc(N)cc1C` was tested. Which growth did it give?
Answer: 84.6%

Question: How did the growth turn out when `CCNC(=O)Oc1ccc(/C(=C(\C)c2ccccc2)c2ccc(OCCCN(C)C)cc2)cc1` was run?
Answer: 53.2%

Question: How did the growth turn out when `Cc1cc(N(CCNc2ccnc3cc(Cl)ccc23)Cc2cccs2)nc(Cl)n1` was run?
Answer: -72.4% (active)

Question: For `O=C(NOCCO)c1ccc2cncn2c1Nc1ccc(I)cc1F`, which growth is on record?
Answer: 23.5%

Question: `CCn1c(Cc2ccccc2Nc2c(Cl)cccc2Cl)nnc1SCC(=O)NN1C(=O)/C(=C/c2cccc(OC)c2OC)SC1=S` was tested. Which growth did it give?
Answer: 97.5%

Question: `COc1cc(N2CCC(N(C)C)CC2)ccc1Nc1ncc(Cl)c(Nc2ccccc2P(C)(C)=O)n1` was tested. Which growth did it give?
Answer: 10%

Question: Which growth does the source give for `C=CCc1c(O)c(C(=O)/C=C/c2ccccc2)c(OC)c2ccoc12` here?
Answer: 36.3%

Question: Which growth does the source give for `Cc1ccccc1NC(=O)Oc1ccc(Cl)cc1C(=O)c1ccccc1` here?
Answer: 103%

Question: With `Nc1n[nH]c(=S)n1-c1ccc(Cl)cc1` as the molecule, how does the growth read?
Answer: 82.6%

Question: How did the growth turn out when `CC(=O)C1CCC(C)=CC1=O` (stereo not given) was run?
Answer: 119%

Question: Which growth does the source give for `CCCCCCc1nc2nc(Cl)c(Cl)nc2[nH]1` here?
Answer: 39.6%

Question: Which growth does the source give for `Clc1ccc(Cn2cc(-c3nc4ccc(Br)nc4n3Cc3ccc(Cl)cc3)c3cccnc32)cc1` here?
Answer: 94.1%

Question: How did the growth turn out when `CCC(=O)C1C(=O)c2ccccc2C1=O` was run?
Answer: 75.3%

Question: For `c1ccc2c(c1)nc(-n1ccnc1)c1nc3ccccc3n12`, which growth is on record?
Answer: 101%

Question: For `CC(=O)c1nn(-c2ccc(C)cc2)cc1C(=O)c1cc2c(ccc3ccccc32)oc1=O`, which growth is on record?
Answer: 104%

Question: With `O=C(Nc1cccc(Br)c1)Oc1ccc(Cl)c2cccnc12` as the molecule, how does the growth read?
Answer: 3.1% [100 µM] (active)

Question: With `CC(=O)OCC1O[C@@H](OC(C)=O)[C@@H](NC(=O)NS(=O)(=O)c2ccccc2)C(OC(C)=O)[C@@H]1OC(C)=O` (stereo not given in full) as the molecule, how does the growth read?
Answer: 95.7%

Question: How did the growth turn out when `CNC1=C([N+](=O)[O-])C(c2ccccc2O)C(C#N)=C(c2cccs2)O1` (stereo not given) was run?
Answer: 75.1%

Question: `CC(=O)Nc1ccc(S(=O)(=O)N/N=C(\C)c2ccc(C)cc2C)cc1` was tested. Which growth did it give?
Answer: 86.4%

Question: With `CN(C)C(=O)OCc1nc2c(N3CCOCC3)nc(-c3ccccc3)nc2n1C` as the molecule, how does the growth read?
Answer: -29.2% (active)

Question: `C#Cc1cccc(Nc2nc3cc([N+](=O)[O-])ccc3nc2Nc2ccc(O)cc2)c1` was tested. Which growth did it give?
Answer: 4.42% (active)

Question: How did the growth turn out when `COc1ccc(C(O)c2cc3c(N)c(C(=O)Nc4cccc(Br)c4)sc3nc2C)cc1` (stereo not given) was run?
Answer: -5.69% (active)

Question: For `Nc1nc(-c2ccccc2)cs1`, which growth is on record?
Answer: 115%

Question: How did the growth turn out when `CC(=O)Cc1cc(-c2cc(CC(C)=O)[nH]n2)n[nH]1` was run?
Answer: 88.1%

Question: `OC(c1cc2ccc(C(F)(F)F)cc2c2cc(C(F)(F)F)ccc12)C1CCCCN1` (stereo not given) was tested. Which growth did it give?
Answer: -72.8% (active)

Question: For `CCCCCCCC/C=C\CCCCCCCCOc1ccccc1CC(=O)NCC[N+]1(C)CCCCC1`, which growth is on record?
Answer: -19.6% (active)

Question: With `Fc1ccc(COc2ccc(Nc3ncnc4sc5c(c34)CCCC5)cc2)cc1` as the molecule, how does the growth read?
Answer: 87.4%

Question: `NC(N)=N/N=C/c1ccc(-c2ccc(-c3cc(Cl)cc(Cl)c3)s2)cc1` was tested. Which growth did it give?
Answer: 24.9%

Question: Which growth does the source give for `CC(Cc1cccc2ccccc12)C(N)=O` (stereo not given) here?
Answer: 99.5%

Question: For `CCC(CCCN(CC)CCc1ccccc1)OC(=O)c1cc(OC)c(OC)c(OC)c1` (stereo not given), which growth is on record?
Answer: 95%

Question: For `COc1ccc(Cn2cc3c(c2)-c2oncc2CC3)cc1`, which growth is on record?
Answer: 24.5%

Question: For `COc1cc2cc(OC(C)=O)c3cc4c(cc3c2c(OC)c1OC)OCO4`, which growth is on record?
Answer: 96.6%

Question: How did the growth turn out when `CC1CCCC(CC(N)=O)CC1` (stereo not given) was run?
Answer: 90.5%

Question: `COc1ccc(C2=Nn3c(nnc3-c3ccc(Cl)cc3N)SC2)cc1` was tested. Which growth did it give?
Answer: 100%

Question: For `c1ccc2c(-c3nc(-c4c[nH]c5ccncc45)cs3)c[nH]c2c1`, which growth is on record?
Answer: 45.9%

Question: How did the growth turn out when `O=C(Oc1ccc(CCl)cc1)c1ccccc1` was run?
Answer: -44.6% (active)

Question: For `C[C@H]1OC(=O)/C=C/[C@@H](O)[C@@H](O)CCCCCCCC[C@@H]1O`, which growth is on record?
Answer: 99.6%
